This note sets out measurements from PMC7862700, “An all-to-all approach to the identification of sequence-specific readers for epigenetic DNA modifications on cytosine”.

Assay in all cases: DAPPL (digital affinity profiling via proximity ligation, sequencing); 10 mM Tris-HCl pH 7.5, 50 mM NaCl, 1 mM DTT, 4% glycerol, room temperature, 30 min; GST-TFs on glutathione beads, 16-mer random dsDNA library, 0.1% formaldehyde crosslink after washing; high values mean tight binding
Common to all, as to conditions: protein: recombinant; tags: N-terminal GST; dsDNA, one strand shown

The target in assay [1] is T1, ERF (Homo sapiens, UniProt P50548 1-548).
T1 sequence: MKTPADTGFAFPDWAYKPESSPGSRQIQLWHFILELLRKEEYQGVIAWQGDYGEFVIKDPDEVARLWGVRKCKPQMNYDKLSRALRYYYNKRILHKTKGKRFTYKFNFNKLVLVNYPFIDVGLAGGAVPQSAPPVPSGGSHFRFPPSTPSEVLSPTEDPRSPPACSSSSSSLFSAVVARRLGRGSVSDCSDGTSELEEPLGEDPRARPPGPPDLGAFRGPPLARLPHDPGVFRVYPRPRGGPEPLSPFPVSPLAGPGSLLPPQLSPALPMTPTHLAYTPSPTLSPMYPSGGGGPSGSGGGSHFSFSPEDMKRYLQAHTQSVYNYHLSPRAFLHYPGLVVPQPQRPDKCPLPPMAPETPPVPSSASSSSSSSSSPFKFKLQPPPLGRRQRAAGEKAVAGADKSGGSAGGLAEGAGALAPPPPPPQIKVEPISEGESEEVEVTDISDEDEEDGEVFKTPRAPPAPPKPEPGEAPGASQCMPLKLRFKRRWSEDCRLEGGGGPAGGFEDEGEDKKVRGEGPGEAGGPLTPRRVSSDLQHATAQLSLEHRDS
An outline of the steps: (§1)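 Yeast served to express human transcription factors as GST fusions, which were then captured on glutathione beads and labelled with DNA barcodes. Pooled with a tag-only sample, they were incubated with 200 nmole of a 16-mer random double-stranded DNA library for 30 min at room temperature in Tris/NaCl/DTT/glycerol buffer, washed, crosslinked with 0.1% formaldehyde, ligated by proximity, amplified by PCR and sequenced. Dividing each hexamer's read frequency for a factor by its frequency for the tag-only sample gives the binding signal.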

Assay [2] addresses T2, ETV3L (Homo sapiens, UniProt Q6ZN32 1-361).
T2 sequence: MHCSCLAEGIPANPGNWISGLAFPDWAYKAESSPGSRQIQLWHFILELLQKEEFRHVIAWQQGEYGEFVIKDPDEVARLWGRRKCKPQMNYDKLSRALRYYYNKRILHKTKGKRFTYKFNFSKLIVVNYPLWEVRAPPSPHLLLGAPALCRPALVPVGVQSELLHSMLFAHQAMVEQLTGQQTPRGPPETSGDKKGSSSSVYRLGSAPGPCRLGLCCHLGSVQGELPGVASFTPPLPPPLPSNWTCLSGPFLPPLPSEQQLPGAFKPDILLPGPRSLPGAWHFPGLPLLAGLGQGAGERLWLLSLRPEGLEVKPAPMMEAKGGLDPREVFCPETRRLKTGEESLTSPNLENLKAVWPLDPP
An outline of the steps:
as §1

In assay [3] the target is T3, ETS2 (Homo sapiens, UniProt P15036 1-469).
T3 sequence: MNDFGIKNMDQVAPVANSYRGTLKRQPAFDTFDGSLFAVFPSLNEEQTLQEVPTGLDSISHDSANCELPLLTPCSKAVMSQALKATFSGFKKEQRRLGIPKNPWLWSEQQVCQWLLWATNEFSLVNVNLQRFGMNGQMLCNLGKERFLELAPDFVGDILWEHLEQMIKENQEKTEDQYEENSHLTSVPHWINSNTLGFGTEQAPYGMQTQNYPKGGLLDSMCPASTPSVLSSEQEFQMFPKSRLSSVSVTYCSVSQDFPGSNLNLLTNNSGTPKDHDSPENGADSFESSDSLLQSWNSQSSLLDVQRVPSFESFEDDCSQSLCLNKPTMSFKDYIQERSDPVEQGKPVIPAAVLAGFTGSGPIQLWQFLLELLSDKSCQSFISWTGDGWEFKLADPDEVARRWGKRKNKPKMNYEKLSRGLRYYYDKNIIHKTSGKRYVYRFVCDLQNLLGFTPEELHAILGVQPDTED
The gist of the method: as §1

The target in assay [4] is T4, SPDEF (Homo sapiens, UniProt O95238 1-335).
T4 sequence: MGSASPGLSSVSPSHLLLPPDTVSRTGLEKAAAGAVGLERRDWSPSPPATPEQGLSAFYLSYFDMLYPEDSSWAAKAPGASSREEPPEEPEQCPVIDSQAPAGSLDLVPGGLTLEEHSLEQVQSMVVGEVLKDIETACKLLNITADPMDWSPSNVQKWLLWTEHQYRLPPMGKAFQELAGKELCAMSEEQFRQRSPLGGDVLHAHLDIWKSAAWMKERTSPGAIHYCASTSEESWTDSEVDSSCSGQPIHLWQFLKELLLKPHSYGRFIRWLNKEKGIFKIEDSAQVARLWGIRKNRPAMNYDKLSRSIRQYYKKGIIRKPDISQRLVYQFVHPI
An outline of the steps: as §1

For assay [5], the target named is T5, ETV7 (Homo sapiens, UniProt Q9Y603 1-341).
T5 sequence: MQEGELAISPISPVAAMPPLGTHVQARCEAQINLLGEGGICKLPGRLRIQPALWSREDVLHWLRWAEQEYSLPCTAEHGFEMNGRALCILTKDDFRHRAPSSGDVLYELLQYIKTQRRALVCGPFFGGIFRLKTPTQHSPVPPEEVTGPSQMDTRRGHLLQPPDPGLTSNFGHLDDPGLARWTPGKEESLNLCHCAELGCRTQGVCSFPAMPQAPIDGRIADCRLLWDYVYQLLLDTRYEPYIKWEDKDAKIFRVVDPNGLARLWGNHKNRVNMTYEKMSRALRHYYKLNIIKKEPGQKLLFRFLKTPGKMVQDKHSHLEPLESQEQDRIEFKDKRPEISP
The gist of the method: as §1

Assay [6] concerns the target T6, ELF5 (Homo sapiens, UniProt Q9UKW6-2 1-255).
T6 sequence: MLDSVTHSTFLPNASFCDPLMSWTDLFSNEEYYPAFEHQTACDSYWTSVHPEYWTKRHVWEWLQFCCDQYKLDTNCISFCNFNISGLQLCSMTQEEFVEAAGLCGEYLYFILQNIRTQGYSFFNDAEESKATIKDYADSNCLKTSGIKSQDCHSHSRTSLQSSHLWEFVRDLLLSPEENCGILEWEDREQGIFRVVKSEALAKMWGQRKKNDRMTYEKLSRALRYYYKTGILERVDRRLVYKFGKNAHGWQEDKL
The gist of the method: as §1

The target of assay [7] is T7, ETV3 (Homo sapiens, UniProt P41162-2 1-143).
T7 sequence: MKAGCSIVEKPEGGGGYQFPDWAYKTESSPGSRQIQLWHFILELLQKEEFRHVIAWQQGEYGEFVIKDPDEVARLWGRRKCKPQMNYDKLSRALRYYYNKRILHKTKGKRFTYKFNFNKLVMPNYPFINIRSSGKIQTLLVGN
An outline of the steps: as §1

The target of assay [8] is ETV6 (Homo sapiens, UniProt P41212 1-452). The gist of the method:
as §1

ETV6, sequence (P41212 whole entry): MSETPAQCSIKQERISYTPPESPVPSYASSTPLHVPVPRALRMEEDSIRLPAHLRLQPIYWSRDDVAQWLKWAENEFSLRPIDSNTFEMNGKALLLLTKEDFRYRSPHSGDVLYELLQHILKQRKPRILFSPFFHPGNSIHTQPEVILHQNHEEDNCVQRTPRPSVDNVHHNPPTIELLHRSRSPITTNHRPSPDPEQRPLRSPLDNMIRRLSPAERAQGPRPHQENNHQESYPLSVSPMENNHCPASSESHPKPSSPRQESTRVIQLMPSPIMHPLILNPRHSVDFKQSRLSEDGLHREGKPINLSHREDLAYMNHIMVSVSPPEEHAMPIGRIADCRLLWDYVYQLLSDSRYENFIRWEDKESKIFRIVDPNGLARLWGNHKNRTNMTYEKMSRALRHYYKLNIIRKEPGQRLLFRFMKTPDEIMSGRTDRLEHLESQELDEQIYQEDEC

Regarding CGAACA, the binding signal was 1.17 fold enrichment (6-mer frequency, TF over GST control) in assay [1]; 1.13 fold enrichment (6-mer frequency, TF over GST control) in assay [2]; 1.22 fold enrichment (6-mer frequency, TF over GST control) in assay [3]; 1.1 fold enrichment (6-mer frequency, TF over GST control) in assay [4]; 1.2 fold enrichment (6-mer frequency, TF over GST control) in assay [5]; 1.05 fold enrichment (6-mer frequency, TF over GST control) in assay [6]. The binding signal is 1.15 fold enrichment (6-mer frequency, TF over GST control) in assay [7] and 1.19 fold enrichment (6-mer frequency, TF over GST control) in assay [8].
Turning to CCGTAT, the binding signal in assay [1] is 1.19 fold enrichment (6-mer frequency, TF over GST control); in assay [2], 1.17 fold enrichment (6-mer frequency, TF over GST control); in assay [3], 1.18 fold enrichment (6-mer frequency, TF over GST control); in assay [4] it was 1.41 fold enrichment (6-mer frequency, TF over GST control); in assay [5], 1.09 fold enrichment (6-mer frequency, TF over GST control); in assay [6], 1.31 fold enrichment (6-mer frequency, TF over GST control). For the same sequence, the binding signal in assay [7] is 1.38 fold enrichment (6-mer frequency, TF over GST control); in assay [8], 1.24 fold enrichment (6-mer frequency, TF over GST control).
On to ACAACA, for which the binding signal in assay [1] was 1.31 fold enrichment (6-mer frequency, TF over GST control); in assay [2], 1.17 fold enrichment (6-mer frequency, TF over GST control); in assay [3], 1.18 fold enrichment (6-mer frequency, TF over GST control); in assay [4], 1.19 fold enrichment (6-mer frequency, TF over GST control); in assay [5], 1.23 fold enrichment (6-mer frequency, TF over GST control); in assay [6] it was 1.22 fold enrichment (6-mer frequency, TF over GST control). In addition, the binding signal in assay [7] was 1.27 fold enrichment (6-mer frequency, TF over GST control); in assay [8], 1.29 fold enrichment (6-mer frequency, TF over GST control).
As for TAATCC, the binding signal was 1.12 fold enrichment (6-mer frequency, TF over GST control) in assay [1]; 1.21 fold enrichment (6-mer frequency, TF over GST control) in assay [2]; 1.36 fold enrichment (6-mer frequency, TF over GST control) in assay [3]; 1.44 fold enrichment (6-mer frequency, TF over GST control) in assay [4]; 1.28 fold enrichment (6-mer frequency, TF over GST control) in assay [5]; 1.19 fold enrichment (6-mer frequency, TF over GST control) in assay [6]. For the same sequence, the binding signal was 1.29 fold enrichment (6-mer frequency, TF over GST control) in assay [7] and 1.27 fold enrichment (6-mer frequency, TF over GST control) in assay [8].
In the case of GACCTA, the binding signal was 1.09 fold enrichment (6-mer frequency, TF over GST control) in assay [1]; 1.31 fold enrichment (6-mer frequency, TF over GST control) in assay [2]; 1.19 fold enrichment (6-mer frequency, TF over GST control) in assay [3]; 1.13 fold enrichment (6-mer frequency, TF over GST control) in assay [4]; 1.2 fold enrichment (6-mer frequency, TF over GST control) in assay [5]; 1.15 fold enrichment (6-mer frequency, TF over GST control) in assay [6]. The binding signal in assay [7] is 1.07 fold enrichment (6-mer frequency, TF over GST control); in assay [8], 1.22 fold enrichment (6-mer frequency, TF over GST control).
With TTGTTG, the binding signal is 1.13 fold enrichment (6-mer frequency, TF over GST control) in assay [1]; 1.21 fold enrichment (6-mer frequency, TF over GST control) in assay [2]; 1.1 fold enrichment (6-mer frequency, TF over GST control) in assay [3]; 1.11 fold enrichment (6-mer frequency, TF over GST control) in assay [4]; 1.12 fold enrichment (6-mer frequency, TF over GST control) in assay [5]; 1.13 fold enrichment (6-mer frequency, TF over GST control) in assay [6]. The binding signal in assay [7] is 1.19 fold enrichment (6-mer frequency, TF over GST control); in assay [8], 1.07 fold enrichment (6-mer frequency, TF over GST control).
For the sequence TTTACC, the binding signal was 1.21 fold enrichment (6-mer frequency, TF over GST control) in assay [1]; 1.1 fold enrichment (6-mer frequency, TF over GST control) in assay [2]; 1.28 fold enrichment (6-mer frequency, TF over GST control) in assay [3]; 1.26 fold enrichment (6-mer frequency, TF over GST control) in assay [4]; 1.45 fold enrichment (6-mer frequency, TF over GST control) in assay [5]; 1.2 fold enrichment (6-mer frequency, TF over GST control) in assay [6]. Also, the binding signal is 1.36 fold enrichment (6-mer frequency, TF over GST control) in assay [7] and 1.26 fold enrichment (6-mer frequency, TF over GST control) in assay [8].
